The text below walks through data of PubChem BioAssay (NCATS).

Activity calls are given as the source filed them. A call without a number means that no potency is given here. Calls follow the shape of the dose curve; as a rule, active = well fitted curve in the direction sought with a large enough effect; inconclusive = small, poorly fitted or top-dose-only effect, or another doubt; inactive = no such curve, though single readings can be large or run the other way.
Potency is read from the fitted curve at half-maximal effect.

This experiment is described as follows: qHTS for compounds that reverse cellular toxicity of Amyloid beta (A-beta) peptide in yeast: LOPAC Validation Assay (AID 720559). The settings on record: yeast expressing A-beta; Potency: rescue of growth toxicity; series mostly up to 46.1 µM. In a few lines:
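Yeast expressing toxic A-beta grown with pinned compounds at 30 C for 48 hr. Growth measured as absorbance at 600 nm; data normalized to DMSO and to an equimolar FeCl3/clioquinol mixture as positive control.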
A general note: qHTS replaces the single test concentration by a dilution series.
For `C[N+]1(C)CCC(OC(=O)C(c2ccccc2)c2ccccc2)CC1`, the Potency result was “inactive”. Consider `C=C[C@H]1CN2CC[C@@H]1C[C@@H]2[C@@H](O)c1ccnc2ccc(OC)cc12`, for which the Potency result is “inactive”. To `CN1[C@@H](CC(=O)c2ccccc2)CCC[C@H]1C[C@H](O)c1ccccc1` belongs “inactive”; to `O=C(O)CC1CC(c2ccccc2)=NO1` (stereo unspecified), “inactive”. Then `CCCn1c(=O)c2[nH]c(-c3ccc(OCC(=O)NCCN)cc3)nc2n(CCC)c1=O`, with “inactive”; and `NCCCCC(=O)O`, with “inactive”. To `CC(C)(C)c1ccc(S(=O)(=O)/C=C/C#N)cc1` belongs “inactive”; to `Ic1ccc(N2CCN(Cc3c[nH]c4ncccc34)CC2)cc1`, “inactive”. On to `COC(=O)c1c(C)[nH]c(C)c1C(=O)c1ccccc1Cc1ccccc1`, for which the Potency entry was “inactive”. In the case of `Oc1ccc(C2CNCc3sccc32)cc1O` (stereo unspecified), the Potency result is “inactive”.

Take `NC[C@@H]1O[C@H](C23CC4CC(CC(C4)C2)C3)Cc2c1ccc(O)c2O`: the Potency entry is “inactive”. With `CC1OC1P(=O)(O)O` (stereo unspecified), the Potency entry is “inactive”. To `NC(=O)C(=O)O` belongs “inactive”; to `CN(C)c1ccc(/C=C2\C(=O)Nc3ccccc32)cc1`, “inactive”; to `Nc1ncnc2c1ncn2[C@@H]1O[C@H](COP(=O)(O)CP(=O)(O)OP(=O)(O)O)[C@@H](O)[C@H]1O`, “inactive”. Regarding `N#C/C(=C\c1ccc(-c2cc(Cl)ccc2Cl)o1)C(=O)Nc1cccc2ncccc12`, the Potency entry is “inactive”. Turning to `COc1cc(OC)c(/C=C2/C(=O)Nc3ccccc32)c(OC)c1`, the Potency result was “inactive”.

Take `CNC(=O)[C@H]1O[C@@H](n2cnc3c(NCc4ccc(N)cc4)ncnc32)[C@H](O)[C@@H]1O`: the Potency result was “inactive”. Then `CCCCC#Cc1nc(NC)c2ncn([C@@H]3O[C@H](CO)[C@@H](O)[C@H]3O)c2n1`, with “inactive”; and `COc1cccc(C(=O)NCCN2CCN(c3ccc(Cl)cc3)CC2)c1`, with “inactive”. As for `O=C(O)c1cc(=O)c2ccccc2[nH]1`, the Potency entry was “inactive”. Then `Cc1ccc(C(=O)O[C@H](C(=O)O)[C@@H](OC(=O)c2ccc(C)cc2)C(=O)O)cc1` (tested in a mixture with another compound), with “inactive”.

Take `Nc1ncnc2c1ncn2[C@@H]1O[C@H](COP(=O)(O)OP(=O)(O)OP(=O)(O)OP(=O)(O)OC[C@@H]2O[C@H](n3cnc4c(N)ncnc43)[C@@H](O)[C@H]2O)[C@@H](O)[C@H]1O`: the Potency is 8.2 µM (active).

As for `O=P(O)(O)C(Cl)(Cl)P(=O)(O)O`, the Potency result is “inactive”. Regarding `CN(C)c1nc(N)c(C(=O)N=C(N)N)nc1Cl`, the Potency entry was “inactive”. Then `CN1CCc2ccccc2Cc2[nH]c3ccccc3c2CC1`, with “inactive”. To `NC(=S)c1ccc[n+]([C@@H]2O[C@@H](COP(=O)([O-])OP(=O)(O)OC[C@H]3O[C@@H](n4cnc5c(N)ncnc54)[C@H](OP(=O)(O)O)[C@@H]3O)C(O)C2O)c1` (stereo partly specified) belongs “inactive”; to `O=C(O)CC[C@@H](C(=O)O)N1C(=O)c2ccccc2C1=O`, “inactive”; to `CCC1C(=O)OCC1Cc1cncn1C` (stereo unspecified), “inactive”. To `O=C1O/C(=C/Br)CCC1c1cccc2ccccc12` (stereo unspecified) belongs “inactive”; to `c1ccc(-c2ccccn2)nc1`, “inactive”.

With `CC(N)C(=O)OC(C)(C)Cc1ccc(Cl)cc1` (stereo unspecified), the Potency result is “inactive”.

As for `NC(N)=NC(=O)c1nc(Cl)c(N2CCCCCC2)nc1N`, the Potency result is “inactive”. With `Cc1cc(NC2CCCCC2)nc(-n2nc(C)cc2C)n1`, the Potency result is “inactive”. Regarding `CNCC[C@H](Oc1ccc(C(F)(F)F)cc1)c1ccccc1`, the Potency entry is “inactive”.

As to `COC1=C(OC)C(=O)c2ccccc2C1=O`, the Potency result is “inactive”.
